Here are results for 20 compounds from PubChem BioAssay (EPA / NIEHS).

Where “and” joins values, the source holds several entries; their conditions need not be identical. Equal entries are not always repeated. Records with an inconclusive call do not appear. Calls of active or inactive are those of the source. The calls were made as follows: active = hit-call score of the fitted dose curve at least 0.9, where 1 is the maximum; inconclusive = response in the unintended direction; inactive = score below 0.9.

Chain of Androgen Receptor/SRC-1 Co-activator, AR (gene 367) (P10275 whole entry, looked up): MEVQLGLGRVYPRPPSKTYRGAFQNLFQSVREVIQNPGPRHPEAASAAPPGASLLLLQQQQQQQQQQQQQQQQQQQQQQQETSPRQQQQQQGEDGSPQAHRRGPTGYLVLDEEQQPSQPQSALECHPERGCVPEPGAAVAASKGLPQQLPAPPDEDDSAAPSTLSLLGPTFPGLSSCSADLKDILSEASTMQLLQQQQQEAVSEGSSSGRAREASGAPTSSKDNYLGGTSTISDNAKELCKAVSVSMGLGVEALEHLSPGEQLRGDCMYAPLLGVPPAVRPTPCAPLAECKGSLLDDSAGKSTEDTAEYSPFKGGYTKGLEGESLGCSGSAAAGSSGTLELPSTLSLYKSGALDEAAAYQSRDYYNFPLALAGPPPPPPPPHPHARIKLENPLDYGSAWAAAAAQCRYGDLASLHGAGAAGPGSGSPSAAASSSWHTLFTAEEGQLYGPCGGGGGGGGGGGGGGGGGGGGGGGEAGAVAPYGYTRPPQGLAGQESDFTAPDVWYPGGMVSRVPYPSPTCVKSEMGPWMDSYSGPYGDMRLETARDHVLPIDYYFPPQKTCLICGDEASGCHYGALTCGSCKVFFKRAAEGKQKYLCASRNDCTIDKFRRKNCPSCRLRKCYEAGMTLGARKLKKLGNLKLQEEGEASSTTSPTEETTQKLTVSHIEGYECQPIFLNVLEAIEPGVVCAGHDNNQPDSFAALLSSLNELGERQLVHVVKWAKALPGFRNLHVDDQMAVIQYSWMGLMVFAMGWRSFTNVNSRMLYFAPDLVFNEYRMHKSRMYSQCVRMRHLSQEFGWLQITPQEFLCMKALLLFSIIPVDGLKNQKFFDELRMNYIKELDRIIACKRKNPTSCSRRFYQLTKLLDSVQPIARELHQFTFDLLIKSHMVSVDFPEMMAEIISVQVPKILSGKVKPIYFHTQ
T1 sequence (P03372 whole entry, looked up, the tested form may be a part): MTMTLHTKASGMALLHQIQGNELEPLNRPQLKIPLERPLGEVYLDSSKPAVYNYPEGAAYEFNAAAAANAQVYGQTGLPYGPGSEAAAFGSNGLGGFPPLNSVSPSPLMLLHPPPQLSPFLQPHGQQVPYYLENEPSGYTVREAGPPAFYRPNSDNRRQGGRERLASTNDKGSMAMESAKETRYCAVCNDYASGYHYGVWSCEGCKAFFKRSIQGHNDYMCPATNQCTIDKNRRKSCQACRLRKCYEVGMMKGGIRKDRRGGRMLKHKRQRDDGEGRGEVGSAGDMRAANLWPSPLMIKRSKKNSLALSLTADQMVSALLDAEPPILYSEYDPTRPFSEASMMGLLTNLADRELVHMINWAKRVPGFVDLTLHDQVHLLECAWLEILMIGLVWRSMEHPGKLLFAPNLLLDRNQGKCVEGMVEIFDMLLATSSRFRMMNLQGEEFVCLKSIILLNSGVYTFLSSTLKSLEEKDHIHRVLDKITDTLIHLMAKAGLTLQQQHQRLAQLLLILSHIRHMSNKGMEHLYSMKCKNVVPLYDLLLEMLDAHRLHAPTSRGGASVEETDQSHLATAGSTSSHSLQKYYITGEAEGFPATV
T1 sequence (Q92731 whole entry, looked up, the tested form may be a part): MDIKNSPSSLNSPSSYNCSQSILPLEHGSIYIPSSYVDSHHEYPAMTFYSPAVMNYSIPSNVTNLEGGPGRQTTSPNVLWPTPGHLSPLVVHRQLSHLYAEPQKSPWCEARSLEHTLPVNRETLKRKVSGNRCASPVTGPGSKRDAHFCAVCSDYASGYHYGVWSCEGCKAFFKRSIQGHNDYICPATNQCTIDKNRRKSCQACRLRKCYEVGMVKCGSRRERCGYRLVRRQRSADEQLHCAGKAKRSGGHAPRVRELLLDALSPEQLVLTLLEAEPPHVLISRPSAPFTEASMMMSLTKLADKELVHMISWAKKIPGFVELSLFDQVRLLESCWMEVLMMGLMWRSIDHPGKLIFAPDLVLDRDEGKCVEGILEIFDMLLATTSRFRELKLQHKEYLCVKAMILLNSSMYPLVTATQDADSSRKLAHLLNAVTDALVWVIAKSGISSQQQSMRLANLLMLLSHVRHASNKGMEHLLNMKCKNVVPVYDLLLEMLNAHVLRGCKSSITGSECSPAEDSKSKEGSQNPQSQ

The target in the first test is T1, Estrogen receptor (Homo sapiens) + Estrogen receptor beta (Homo sapiens) (UniProt P03372+Q92731). The test can be described thus: OT_ER_ERaERb_0480: Odyssey Thera (OT) 8-hour HEK293T Protein-Complementation Assay for Estrogen Receptor-alpha/-beta Heterodimer (AID 2283352). The method, boiled down:
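Increase in mean fluorescence intensity, measured by laser scanning plate cytometry, reported ER-alpha/ER-beta LBD complementation in HEK293T cells after 8 h chemical exposure. DMSO served as baseline; basal signal is low, punctate and cytoplasmic.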
Consider `C=CC1(C)OC(=O)N(c2cc(Cl)cc(Cl)c2)C1=O` (centres undefined), for which the result was inactive.

Turning to `CCCCNC(=O)n1c(NC(=O)OC)nc2ccccc21`, the result was inactive.

Turning to `COC(=O)c1ccccc1C(=O)OC`, the result was inactive.

Consider `OC(c1ccc(Cl)cc1)(c1cncnc1)c1ccccc1Cl` (centres undefined), for which the AC50 was 11.9 µM (active).

As to `CCCCC(CC)COC(=O)c1ccccc1C(=O)OCC(CC)CCCC` (centres undefined), the half-maximal activity concentration (AC50) was 66.9 µM (active).

Take `CCNc1nc(Cl)nc(NC(C)C)n1`: the result was inactive.

As to `COc1ccc(C(c2ccc(OC)cc2)C(Cl)(Cl)Cl)cc1`, the AC50 is 4.23 µM (active) and 12.5 µM (active) and 9.58 µM (active).

Regarding `Cc1ccc(-c2c(Cl)nc(C#N)n2S(=O)(=O)N(C)C)cc1`, the outcome was inactive.

`CCCCOC(=O)c1ccccc1C(=O)OCCCC`: the AC50 is 33.1 µM (active) and 25.9 µM (active) and 23.5 µM (active).

Take `COP(=S)(OC)Oc1nc(Cl)c(Cl)cc1Cl`: the outcome was inactive.

For the compound `Cc1c(F)c(F)c(COC(=O)C2C(/C=C(\Cl)C(F)(F)F)C2(C)C)c(F)c1F` (centres undefined), the result was inactive.

In the case of `COc1cnc(OC)n2nc(NS(=O)(=O)c3c(OCC(F)F)cccc3C(F)(F)F)nc12`, the result was inactive.

In the case of `CCc1nn(C)c(C(=O)NCc2ccc(C(C)(C)C)cc2)c1Cl`, the result was inactive.

For the compound `COc1nc(NC(C)C)nc(NC(C)C)n1`, the outcome was inactive.

A further test concerns the target Androgen Receptor/SRC-1 Co-activator, AR (gene 367) (UniProt P10275). Put plainly: OT_AR_ARSRC1_0960: Odyssey Thera (OT) 16-hour HEK293T Protein-Complementation Assay for Androgen Receptor/SRC-1 Co-activator (AID 2283353).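 Also: actives raise the signal above DMSO so potency reflects increased AR and SRC-1 complex.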 In outline:
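Endpoint is gain-of-signal N/C fluorescence ratio in the 488 nm channel versus DMSO, from at least 400 cells per image, measured 16 h post-dosing. Cells: HEK293T stably carrying split-Venus AR/SRC-1 complementation constructs.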
Turning to `CCCCNC(=O)n1c(NC(=O)OC)nc2ccccc21`, the compound was classed as inactive.

Regarding `N#Cc1nn(-c2c(Cl)cc(C(F)(F)F)cc2Cl)c(N)c1S(=O)C(F)(F)F` (centres undefined), the AC50 is 22.7 µM (active).

Turning to `CCOC(=O)CC(SP(=S)(OC)OC)C(=O)OCC` (centres undefined), the compound was called inactive.

`N#Cc1cc(Br)c(O)c(Br)c1`: the outcome was inactive.

For `CO/C=C(/C(=O)OC)c1ccccc1Oc1cc(Oc2ccccc2C#N)ncn1`, the result was inactive.

Consider `Cc1ccc(-c2c(Cl)nc(C#N)n2S(=O)(=O)N(C)C)cc1`, for which the AC50 is 27.1 µM (active).

Regarding `Cc1cc(Cl)ccc1OCC(=O)O`, the compound was classed as inactive.

A further test shares this target. The test can be described thus: OT_AR_ARSRC1_0480: Odyssey Thera (OT) 8-hour HEK293T Protein-Complementation Assay for Androgen Receptor/SRC-1 Co-activator (AID 2283354).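 Also: hits raise the complementation signal above DMSO so AC50 marks enhancers.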 In outline: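 Reconstituted split-Venus YFP signal from AR–SRC-1 interaction, read by imaging 8 h post-dose in stable HEK293T lines. The 488 nm nucleus-to-cytoplasm ratio (≥400 cells/image) was fitted upward against DMSO.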
Turning to `CCCCNC(=O)n1c(NC(=O)OC)nc2ccccc21`, the compound was called inactive.

Regarding `N#Cc1nn(-c2c(Cl)cc(C(F)(F)F)cc2Cl)c(N)c1S(=O)C(F)(F)F` (centres undefined), the compound was called inactive.

As for `CCOC(=O)CC(SP(=S)(OC)OC)C(=O)OCC` (centres undefined), the compound was called inactive.

As for `N#Cc1cc(Br)c(O)c(Br)c1`, the outcome was inactive.

Consider `CO/C=C(/C(=O)OC)c1ccccc1Oc1cc(Oc2ccccc2C#N)ncn1`, for which the compound was called inactive.

As for `Cc1ccc(-c2c(Cl)nc(C#N)n2S(=O)(=O)N(C)C)cc1`, the compound was classed as inactive.

Turning to `Cc1cc(Cl)ccc1OCC(=O)O`, the compound was classed as inactive.

In the next test the target is T1, Estrogen receptor (Homo sapiens) + Estrogen receptor beta (Homo sapiens). The test can be described thus: OT_ER_ERaERb_1440: Odyssey Thera (OT) 24-hour HEK293T Protein-Complementation Assay for Estrogen Receptor-alpha/-beta Homodimer (AID 2283356).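 Also: heteromer of ER alpha and ER beta binding domains; hits raise reporter fluorescence and both agonists and antagonists give an increase.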 The method, boiled down: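 Heterodimerisation of ERα (aa 310-547) and ERβ (aa 263-489) ligand binding domains was tracked as fluorescence gain in stably transfected HEK293T cells following 24 h dosing, normalised to DMSO controls.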
Regarding `CCCN(CCC)c1c([N+](=O)[O-])cc(S(N)(=O)=O)cc1[N+](=O)[O-]`, the result was inactive.

Consider `C=CC1(C)OC(=O)N(c2cc(Cl)cc(Cl)c2)C1=O` (centres undefined), for which the result was inactive.

Take `CCCCNC(=O)n1c(NC(=O)OC)nc2ccccc21`: the outcome was inactive.

For the compound `COC(=O)c1ccccc1C(=O)OC`, the result was inactive.

For `OC(c1ccc(Cl)cc1)(c1cncnc1)c1ccccc1Cl` (centres undefined), the AC50 is 12.1 µM (active).

Take `N#Cc1nn(-c2c(Cl)cc(C(F)(F)F)cc2Cl)c(N)c1S(=O)C(F)(F)F` (centres undefined): the result was inactive.

As for `CCCCC(CC)COC(=O)c1ccccc1C(=O)OCC(CC)CCCC` (centres undefined), the AC50 is 50 µM (active).

On to `CCNc1nc(Cl)nc(NC(C)C)n1`, for which the result was inactive.

As for `COc1ccc(C(c2ccc(OC)cc2)C(Cl)(Cl)Cl)cc1`, the AC50 was 25.8 µM (active) and 33.2 µM (active) and 22.2 µM (active).

Consider `CO/C=C(/C(=O)OC)c1ccccc1Oc1cc(Oc2ccccc2C#N)ncn1`, for which the outcome was inactive.

`Cc1ccc(-c2c(Cl)nc(C#N)n2S(=O)(=O)N(C)C)cc1`: the outcome was inactive.

For `CCCCOC(=O)c1ccccc1C(=O)OCCCC`, the AC50 is 38.4 µM (active) and 33.9 µM (active) and 39.3 µM (active).

As for `COP(=S)(OC)Oc1nc(Cl)c(Cl)cc1Cl`, the outcome was inactive.

Take `Cc1c(F)c(F)c(COC(=O)C2C(/C=C(\Cl)C(F)(F)F)C2(C)C)c(F)c1F` (centres undefined): the outcome was inactive.

On to `CCc1nn(C)c(C(=O)NCc2ccc(C(C)(C)C)cc2)c1Cl`, for which the outcome was inactive.

Consider `COc1nc(NC(C)C)nc(NC(C)C)n1`, for which the outcome was inactive.
